Screens as filed in PubChem.
Hits are enriched below; roughly 12% of the tested compounds scored in any of these assays.
WT yeast gro inh: growth inhibition of WT strain, primary screen, mitochondrial fusion inhibitor project, WT and mutant strains, chemical genetic; mitochondrial fusion phenotypic screen; 2.1% of 190,000 active; AID 1362, 2008; inhibition, % at 10 µM; in the data active means inhibition above about 58%; tested in S. cerevisiae
L major viab: Leishmania major promastigote growth inhibition, primary screen | Leishmania major promastigotes, resazurin fluorescence viability | inhibition, % at 10 µM | 9% of 200,000 active; in the data active means inhibition above about 50%;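 further: promastigotes grown with compound for 44 hours at 28 °C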
CHOP inh: inhibitors of CHOP promoter induction, primary screen, cell-based, unfolded protein response, luciferase reporter. AID 2732, 2010. CHO-K1 CHOP-promoter luciferase, tunicamycin-induced, 15-18 h. 3.8% of 220,000 active. inhibition, % at 10 µM;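 active means compounds that reduced the stress-induced luciferase reporter signal by more than about 70% of percent inhibition, limit read from the data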;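 further: 0% = tunicamycin plus vehicle and 100% = wells without tunicamycin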
Arbovirus inh: antivirals against arbovirus infection, primary screen, cell-based, full library, 10K replicate subset | 0.37% of 200,000 active | arbovirus infection cell-based antiviral screen | inhibition, % at 10 µM; in the data active means inhibition above about 30%
CHOP inh conf: retest of CHOP induction inhibitors, confirmation, cell-based. shares compounds with CHOP inh. CHO-CHOP promoter luciferase reporter, tunicamycin-induced, luminescence. inhibition, % at 10 µM. 45% of 2,100 active. AID 504437, 2011;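 active means mean of three repeat readings of reporter signal inhibition above a set limit, cut at about 70% in these data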;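 further: 0% = tunicamycin plus vehicle and 100% = wells lacking tunicamycin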
* marks the source's active call; other numbers are inactive results; · = not tested or not shown.

SMILES	WT yeast gro inh	L major viab	CHOP inh	Arbovirus inh	CHOP inh conf
CC(C)(C)c1cc(C(=O)NNC(=O)c2ccc(Cl)cc2)no1	·	·	3	·	·
O=C(C1CCCO1)N1CCN(C(=S)Nc2ccc(Cl)cc2)CC1 (centres undefined)	3	-7	15	-8	·
CC1CCc2cc(F)ccc2N1C(=O)CSc1nnc2c(n1)[nH]c1ccc(F)cc12 (centres undefined)	16	10	101*	-34	110*
Cc1ccc(S(=O)(=O)CCC(=O)NCc2ccco2)cc1	0	-4	24	-3	·
O=C(Cc1cccs1)N/N=C/C(Br)=C/c1ccccc1	-15	-1	104*	13	66
Cc1cc(Nc2ccc(Cl)cc2)nc(NCc2ccccc2)n1	97	100*	107*	-37	81*
COc1cc(-n2nnnc2SCC(=O)N2CCN(c3ccc(F)cc3)CC2)c(OC)cc1Cl	0	10	98*	6	49
N/C(=N\c1nc(C(F)(F)F)cc(=O)[nH]1)Nc1ccc(Cl)cc1	-11	-2	53	-6	·
COc1ccc(/C=N/NC(=O)c2ccncc2)cc1Cn1nc([N+](=O)[O-])c(Br)c1C	5	2	-1	1	·
Cc1ccc(S(=O)(=O)N/N=C/c2cccc([N+](=O)[O-])c2)cc1	0	-1	-1	-6	·
O=C(COC(=O)CNS(=O)(=O)c1cccc(Br)c1)Nc1ccccc1Sc1ccccc1	2	-6	96*	6	8
CCOC(=O)c1cc(C)sc1/N=C/C1=C(O)CCCC1=O	7	-4	43	-12	·
O=C1c2ccccc2C(=O)c2c1oc(C(F)(F)F)c2C(=O)c1ccccc1	-3	99*	107*	-27	121*
O=C(NCCCO)C(=O)NCc1ccncc1	0	5	21	-4	·
Cc1cc(C(F)(F)F)n(-c2nc(C(=O)NNS(=O)(=O)c3ccccc3[N+](=O)[O-])cs2)n1	16	-8	4	-10	·
CCOC(=O)C(C(=O)OCC)C(C(=O)OCC)N1CCOCC1 (centres undefined)	38	100*	102*	-44	-94
CCCCS/C(N)=N/N=C/c1cc(C)ccc1O	15	-3	102*	27	-6
Cc1c(OCc2ccccc2)c(=O)ccn1Cc1ccc(Cl)cc1	53	3	105*	-8	28
CCN(CC)S(=O)(=O)c1ccc(Cc2ncc(C(F)(F)F)cc2Cl)s1	10	0	34	5	·
O=C(NC(c1ccccc1)c1c(O)ccc2ccccc12)c1ccccc1Cl (centres undefined)	41	100*	107*	-11	125*
O=C(O)CCC/C=C\C[C@@H]1[C@@H](/C=C/[C@H](O)C2Cc3ccccc3C2)[C@@H](F)C[C@@H]1O	·	·	-21	·	·
O=C(O)c1cccc(Cn2c(Cl)c(/C=N/NC(=O)c3cc4ccccc4cc3O)sc2=O)c1	·	·	6	·	·
Cc1ccc(-c2cc(-c3ccc(Cl)cc3)c(C#N)c(N)n2)o1	2	13	98*	-23	5
O=c1[nH]c(CSc2nnc3ccccn23)nc2cc(C(F)(F)F)ccc12	-3	-8	5	4	·
CCCCC(CC)Cn1c(N)c(C#N)c2nc3ccccc3nc21 (centres undefined)	-1	-16	101*	10	133*
SMILES	WT yeast gro inh	L major viab	CHOP inh	Arbovirus inh	CHOP inh conf
O=[N+]([O-])/C=C\c1ccc(N2CCCC2)c(F)c1	45	47	109*	-33	-40
C(=C\c1ccccc1)/C=N/Nc1nc2ccccc2[nH]1	53	37	-51	1	·
O=c1[nH]c(=S)[nH]c(O)c1N=Nc1ccc(-c2ccccc2)cc1[N+](=O)[O-]	10	-4	102*	6	42
COc1ccccc1Nc1ccc([N+](=O)[O-])cc1N	10	44	40	-14	·
O=C(O)[C@@H]1C[C@H](C(=O)O)N1	·	·	-1	·	·
Fc1ccc(COc2ccc3ccccc3c2CNc2nn[nH]n2)cc1	0	0	21	2	·
O=C(NCc1nc2ccccc2[nH]1)C1=C[C@@H](C2CCCCC2)C[C@@H](OCCCCO)O1	·	·	26	·	·
COc1cccc(NC(=O)CSc2nnc(-c3cc(C)n(-c4ccccc4)c3C)o2)c1	50	-3	98*	-18	85*
COc1ccc2c(c1)CCc1c(C(=O)N3CCOCC3)noc1-2	1	-9	-38	-3	·
O=[N+]([O-])c1ccc(N2CCN(c3ccc(Cl)nn3)CC2)cc1NC1CC1	·	-2	·	·	·
Cc1ccc(C(=O)NNC(=S)NC(=O)c2ccc(Cl)cc2Cl)cc1	46	9	98*	-25	8
CCOc1ccc(CNCCc2ccc(S(N)(=O)=O)cc2)cc1	1	20	-1	-5	·
Cc1ccc(-c2cc(C(=O)O)c3ccccc3n2)c(C)c1	·	·	0	·	·
N#Cc1c(Cl)c(Cl)c2nnc(-c3ccc(Br)cc3)n2c1Cl	6	-5	104*	-19	-7
O=C(Nc1ccc(F)cc1)Nc1ccc(N2CCCC2)c(S(=O)(=O)Nc2ccccc2Cl)c1	52	98*	97*	-9	91*
N#C/C(=C/c1ccc(N2CCCCC2)o1)c1cccc(F)c1	21	17	103*	-4	20
COc1ccc(/C=C2/SC(=O)N(CC(=O)NCCC(C)C)C2=O)cc1OC	-13	1	100*	5	-34
CCc1ccc(NC(=O)C(CC)Sc2nc3cc4c(cc3c(=O)n2Cc2ccco2)OCO4)cc1 (centres undefined)	6	9	96*	-26	-60
CC(C)(C)OC(=O)CC[C@@H](C(=O)N1CCN(C(=O)OC(C)(C)C)CC1)n1cc(C(CO)NC(=O)OC(C)(C)C)nn1 (some centres undefined)	-7	-6	2	5	·
O=c1c2cc(Br)ccc2nc(-c2cccc(C(F)(F)F)c2)n1O	9	8	99*	-27	-14
Cc1ccccc1CS(=O)(=O)c1nnc([C@H](Cc2ccccc2)NC(=O)OC(C)(C)C)o1	46	-5	112*	-36	136*
CC1=C/C(=N\OS(=O)(=O)c2ccccc2)C(C)=CC1=O	75	100*	111*	-36	128*
COc1ccc(OC)c(/C=N/NC(=O)CSc2cc(C)nc3c(OC)cccc23)c1	-1	7	105*	1	35
CCCC(=O)OCCNc1cc(Sc2nc3ccccc3[nH]2)c2nonc2c1[N+](=O)[O-]	4	53*	110*	-43	138*
Cc1ccc(-c2ccc(/C=C3\C(=O)ON=C3c3ccccc3)o2)c([N+](=O)[O-])c1	36	98*	111*	-38	80*
c1ccc(CCNc2ncnc3ccccc23)cc1	48	42	61	20	·
C=CCn1c(=O)[nH]c2cc(C(=O)N3CCN(c4cc(C)ccc4C)CC3)ccc2c1=O	11	39	97*	-3	63
CCCCC(CC)Cn1c2nc3ccccc3nc2c2c(=N)oc(C)nc21 (centres undefined)	-12	26	106*	-45	104*
CN=C1SC(CC(=O)Nc2ccc(F)cc2F)C(=O)N1/N=C/c1ccc(OC(F)F)c(OC)c1 (centres undefined)	-8	14	98*	-9	116*
CCOC(=O)CN1C(c2ccc(O)cc2)Nc2ccc(Br)cc2C1c1ccccc1 (centres undefined)	96*	13	108*	-41	119*
